Assays:
[1] = target: T1, GST-Nv-NF-kB (Ser allele) (Nematostella vectensis, UniProt A7UNT2 2-411); assay: protein-binding microarray (PBM); PBM: ~300 nM protein, 6 mM HEPES pH 7.8, 80 mM KCl, 0.5 mM EDTA, 0.5 mM EGTA, 6% glycerol, 35 ng/ul poly-dIdC, 1% milk, 1 h, room temperature; Ap Aiptasia and Nv Nematostella (sea anemones) / Co Capsaspora / Aq Amphimedon (sponge) / Dm Drosophila / Hu human; RHD is the Rel homology domain; high values mean tight binding; settings: dsDNA, one strand shown
T1 sequence: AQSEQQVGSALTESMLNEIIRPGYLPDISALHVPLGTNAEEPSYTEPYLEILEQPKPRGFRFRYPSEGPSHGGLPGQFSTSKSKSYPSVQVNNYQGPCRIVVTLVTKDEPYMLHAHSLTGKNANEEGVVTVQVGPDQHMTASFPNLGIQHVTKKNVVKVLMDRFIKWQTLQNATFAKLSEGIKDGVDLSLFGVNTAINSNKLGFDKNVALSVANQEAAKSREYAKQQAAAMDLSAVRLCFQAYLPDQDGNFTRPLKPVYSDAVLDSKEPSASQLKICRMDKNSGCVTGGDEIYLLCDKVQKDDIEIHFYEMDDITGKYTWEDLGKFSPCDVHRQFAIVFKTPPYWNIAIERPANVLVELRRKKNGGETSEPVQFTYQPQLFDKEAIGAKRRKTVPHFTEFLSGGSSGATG

[2] = target: GST-Hu-p50 (Homo sapiens, UniProt P19838 7-356); assay: as above; settings: dsDNA, one strand shown
GST-Hu-p50, sequence (P19838 7-356): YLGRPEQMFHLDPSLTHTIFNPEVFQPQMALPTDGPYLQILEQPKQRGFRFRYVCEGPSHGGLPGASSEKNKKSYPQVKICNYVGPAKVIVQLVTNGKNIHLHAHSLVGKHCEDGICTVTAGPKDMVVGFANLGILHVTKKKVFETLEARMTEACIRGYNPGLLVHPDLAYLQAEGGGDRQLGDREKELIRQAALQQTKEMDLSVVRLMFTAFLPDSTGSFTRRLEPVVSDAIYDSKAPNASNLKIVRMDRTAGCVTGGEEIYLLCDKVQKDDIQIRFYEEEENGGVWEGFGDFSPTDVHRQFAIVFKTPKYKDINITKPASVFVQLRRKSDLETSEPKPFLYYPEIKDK

| Sequence | binding signal [1] [z-score] | binding signal [2] [z-score] |
| --- | --- | --- |
| CCGATTAACATCAAATCACCCCCTGATGTTAATCGGGTCTTGATTCGCTTGACGCTGCTG | 5.42 | 4.62 |
| CCGATTAACATCACCCGTTTCCCTGATGTTAATCGGGTCTTGATTCGCTTGACGCTGCTG | 4.29 | 2.75 |
| CCGATTAACATCATTCGGGAAAATGATGTTAATCGGGTCTTGATTCGCTTGACGCTGCTG | 4.94 | 3.03 |
| CCGATTAACATCACTGTTTTCCCTGATGTTAATCGGGTCTTGATTCGCTTGACGCTGCTG | 6.12 | 3.14 |
| CCGATTAACATCAGGGGACGCACTGATGTTAATCGGGTCTTGATTCGCTTGACGCTGCTG | 4.02 | 4.28 |
| CCGATTAACATCACATATTTCCCTGATGTTAATCGGGTCTTGATTCGCTTGACGCTGCTG | 5.42 | 3.71 |
| CCGATTAACATCAGGATCTTCCCTGATGTTAATCGGGTCTTGATTCGCTTGACGCTGCTG | 1.87 | 1.9 |
| CCGATTAACATCACAGGGAATTCTGATGTTAATCGGGTCTTGATTCGCTTGACGCTGCTG | 4.96 | 4.29 |
| CCGATTAACATCAAAACAATCCCTGATGTTAATCGGGTCTTGATTCGCTTGACGCTGCTG | 1.53 | 2.64 |
| CCGATTAACATCAGGGGTTTCCATGATGTTAATCGGGTCTTGATTCGCTTGACGCTGCTG | 4 | 4.95 |
| CCGATTAACATCAAATTTCCCGCTGATGTTAATCGGGTCTTGATTCGCTTGACGCTGCTG | 4.85 | 3.98 |
| CCGATTAACATCACGGGACTCCCTGATGTTAATCGGGTCTTGATTCGCTTGACGCTGCTG | 3.64 | 3.14 |

From paper PMC5700166
